# Results filed as inconclusive are left out. Values without a mark were called inactive. Active and inactive are the calls of the source. Calls come from the whole dose curve; as a rule, active = well fitted curve in the direction sought with a large enough effect; inconclusive = small, poorly fitted or top-dose-only effect, or another doubt; inactive = no such curve, though single readings can be large or run the other way.
# Target: Glucagon-like peptide 1 receptor (Homo sapiens) (UniProt P43220)
# Assay: qHTS of GLP-1 Receptor Agonists: LOPAC Validation (AID 624148);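 note: luminescence from a luciferase reporter switched on by cAMP; 0% is about no effect; higher luminescence signal means agonism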
# Conditions: GLP-1R agonist cell assay; series mostly up to 46.1 µM; activation: at the top concentration
# Description: The overall goal of this project was to develop a novel assay for discovering small molecule ligands for class B1 G protein-coupled receptors (GPCRs). Very few agonists (or inverse agonists) with generally weak activity for this entire group of physiologically important receptors are known to date. To establish proof-of-principle that this critical bottleneck can be overcome with a suitable screening approach, our studies focused on the class B1 receptor for glucagon-like peptide-1 (GLP-1R), a potential therapeutic target for diabetes and neurodegenerative disease.
# The assay was developed in a "mix and measure" format using a cell-based functional readout. Toward this goal, stably transfected HEK293 cell clones were established that co-express (i) a cAMP-responsive luciferase reporter gene, and (ii) GLP-1Rs that upon ligand interaction either stimulate (agonists) or inhibit (inverse agonists) luciferase activity. In different cell lines to be used for screening, expressed GLP-1Rs are specifically optimized for high sensitivity detection of either weak agonists (hypersensitive receptor) or inverse agonists (constitutively active receptor mutant). In addition, control cell lines were developed that express either the cAMP-responsive reporter gene without recombinant GLP-1Rs (enabling initial exclusion of GLP-1R independent effects of candidate probes), or the reporter gene together with wild type GLP-1Rs (for confirmation of probe activity at this receptor), or the reporter gene in combination with the constitutively active orphan receptor GPR119 (enabling initial exclusion of GLP-1R independent inhibitory effects of candidate inverse agonists).
# To that end, this assay was optimized for 1536-well format and screened against the MLSMR.
# NIH Molecular Libraries Probe Production Network [MLPCN]
# NIH Chemical Genomics Center [NCGC]
# PI Name: Martin Beinborn, Tufts Medical Center
# In a white solid 1536-well plate, 6 uL of cells are dispensed in DMEM without phenol red, 10% Nu serum, and 1% pen-strep medium. The plates are then incubated for 12 hours at 37 deg C at 5% CO2 before 23 nL of compounds are added. After a 4-6 hr incubation at37 deg C and 5% CO2, 3 uL of detection reagent are added and after a 12 min incubation at RT, a luminescent read is obtained on the ViewLux.
# Sequence of Glucagon-like peptide 1 receptor (Homo sapiens) (P43220 whole entry, looked up): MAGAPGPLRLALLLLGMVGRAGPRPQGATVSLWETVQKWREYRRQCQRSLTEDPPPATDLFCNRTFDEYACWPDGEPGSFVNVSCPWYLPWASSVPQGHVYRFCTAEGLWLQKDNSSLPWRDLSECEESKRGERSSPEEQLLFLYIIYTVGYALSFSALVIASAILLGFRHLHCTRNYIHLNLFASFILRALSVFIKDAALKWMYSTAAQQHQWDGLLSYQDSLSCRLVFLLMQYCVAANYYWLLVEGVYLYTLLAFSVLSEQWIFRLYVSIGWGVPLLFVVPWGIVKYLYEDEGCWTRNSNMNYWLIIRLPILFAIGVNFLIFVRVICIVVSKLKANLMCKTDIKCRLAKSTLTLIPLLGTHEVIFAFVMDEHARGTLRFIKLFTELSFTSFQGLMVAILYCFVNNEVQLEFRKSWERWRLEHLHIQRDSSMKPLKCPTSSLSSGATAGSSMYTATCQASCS
Structure (SMILES),activation,outcome
CCN1CCC[C@H]1CNC(=O)c1cc(S(N)(=O)=O)ccc1OC,-1.97%,–
Cc1cccc(C)c1OCC(C)N (stereo not drawn),-1.25%,–
CC1=C(/C=C/C(C)=C/C=C/C(C)=C/C(=O)Nc2ccc(O)cc2)C(C)(C)CCC1,11%,–
CC1(C)CCC2=C(O1)c1ccccc1C(=O)C2=O,-0.173%,–
CCn1cc(C(=O)O)c(=O)c2ccc(C)nc21,-2.03%,–
CC(=O)N[C@@H](CS)C(=O)O,0.493%,–
CC(C)(C)c1ccc(C(O)CCCN2CCC(C(O)(c3ccccc3)c3ccccc3)CC2)cc1 (stereo not drawn),-1.22%,–
O=C1NC(=O)C(c2ccccc2)(c2ccccc2)N1,–,inactive
CC(=O)c1ccc(S(=O)(=O)NC(=O)NC2CCCCC2)cc1,0.826%,–
O=c1c(-c2ccc(O)cc2)coc2cc(O)ccc12,0.608%,–
CCCCCN(C)CCC(O)(P(=O)(O)O)P(=O)(O)O,-1.77%,–
CC(=O)CCCCn1c(=O)c2c(ncn2C)n(C)c1=O,4.57%,–
CC(C)OC(=O)C(C)(C)Oc1ccc(C(=O)c2ccc(Cl)cc2)cc1,4.77%,–
COc1cccc(-c2cc(=O)c3ccccc3o2)c1N,0.865%,–
CCN(CC)C(=O)c1ccc(O)c(OC)c1,1.3%,–
COc1ccccc1N1CCN(CCCNc2cc(=O)n(C)c(=O)n2C)CC1,-1.66%,–
Clc1ccc(C(c2ccc(Cl)cc2)n2cc[n+](CC(OCc3ccc(Cl)cc3Cl)c3ccc(Cl)cc3Cl)c2)cc1 (stereo not drawn),0.753%,–

Structure (SMILES),activation,outcome
COC(=O)[C@@H]1[C@H]2C[C@H]3c4[nH]c5ccccc5c4CCN3C[C@@H]2CC[C@@H]1O,-1.03%,–
C[N+](C)(C)CCCCCC[N+](C)(C)C,–,inactive
CC(=O)O[C@]1(C(C)=O)CC[C@H]2[C@@H]3C=C(Cl)C4=CC(=O)[C@@H]5C[C@@H]5[C@]4(C)[C@H]3CC[C@@]21C,1.6%,–
O=c1cc(-c2ccc(O)cc2)oc2cc(O)cc(O)c12,6.52%,–
Clc1ccc(Cn2c(CN3CCCC3)nc3ccccc32)cc1,-2.18%,–
CC(C)NCC(O)COc1cccc2[nH]ccc12 (stereo not drawn),4.06%,–
O=C1NCC2(CCN(CCc3ccccc3)CC2)O1,-1.89%,–
NC(N)=Nc1nc(CSCC/C(N)=N/S(N)(=O)=O)cs1,6.02%,–
C[N+](C)(C)CC(=O)O,-1.42%,–
O=C(O)CCc1nc(-c2ccccc2)c(-c2ccccc2)o1,-1.13%,–
CCN(CC)CCOC(=O)c1ccc(N)cc1,-1.38%,–
NCCS,-1.91%,–
CCCCC1C(=O)N(c2ccccc2)N(c2ccccc2)C1=O,0.727%,–
O=C(NCCN1CCOCC1)c1ccc(Cl)cc1,-1.18%,–
CCCNC(=O)NS(=O)(=O)c1ccc(Cl)cc1,-0.67%,–
CC/C(=C(\c1ccccc1)c1ccc(OCCN(C)C)cc1)c1ccccc1,5.66%,–

# — PubChem BioAssay (NCATS)
